# Only some compounds are listed: those with a hit (about 1.3% of all), similar ones and a draw of the others.
# SUMO HTRF inh: blocks human SUMOylation mediated by UBC9; P63279; HTRF SUMOylation assay, SAE1/SAE2 + UBC9, in vitro; inhibition, % at 35 µM; 290,000 compounds, 0.36% hits; in the data active means inhibition above about 50%, passing the limit was not always enough
# Target sequence (P63279 whole entry, looked up): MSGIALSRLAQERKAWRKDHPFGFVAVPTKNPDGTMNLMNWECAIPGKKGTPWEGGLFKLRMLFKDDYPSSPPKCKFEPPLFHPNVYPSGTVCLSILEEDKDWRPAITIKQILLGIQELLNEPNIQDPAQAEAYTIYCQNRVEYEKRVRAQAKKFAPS
# eIF4E-4G inh: blocks eIF4E binding to eIF4G; TR-FRET eIF4E-eIF4GI(517-606) binding, 2 h; inhibition, % at 21.7 µM; 220,000 compounds, 0.37% hits;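 further: 0% = full FRET control wells and 100% = background wells lacking eIF4GI fragment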
# 14-3-3 Bad PPI: disrupts binding of bovine 14-3-3 zeta to phospho-Bad peptide; P63103; TR-FRET 14-3-3zeta/Dy647-pBad peptide displacement, 1 h; inhibition, % at 21.7 µM; 220,000 compounds, 0.71% hits; AID 781;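 active means inhibition above about 70%, limit read from the data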;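 further: 0% = full 14-3-3 plus peptide FRET controls and 100% = background without 14-3-3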
# Target sequence (P63103 whole entry, looked up): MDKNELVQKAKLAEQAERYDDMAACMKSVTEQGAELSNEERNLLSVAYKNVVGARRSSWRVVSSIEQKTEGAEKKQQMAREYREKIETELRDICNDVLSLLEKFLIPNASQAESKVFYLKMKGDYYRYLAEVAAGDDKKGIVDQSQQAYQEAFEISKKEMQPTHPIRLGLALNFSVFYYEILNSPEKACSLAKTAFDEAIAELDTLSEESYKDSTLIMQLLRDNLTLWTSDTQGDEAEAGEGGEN
# NCF1 inh: inhibitors of human p47phox binding; inhibition, % at 24.7 µM; p47phox/p22phox peptide binding, fluorescence polarization, 2 h; 220,000 compounds, 0.53% hits;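 further: 0% = p47phox with labelled peptide and 100% = labelled peptide alone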
# An asterisk follows results filed as active; . = not tested or not shown; + = active, no number; [ ] = remark or other dose.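 How the source made its calls, unless noted: active means inhibition above about 30% (limit read from the data); inactive means the rest.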
SMILES,SUMO HTRF inh,eIF4E-4G inh,14-3-3 Bad PPI,NCF1 inh
O=C1CCCN1CCCNCC(=O)N1c2ccccc2Sc2ccccc21,-7.2,-9.6,78.9*,-3.6
CCOC(=O)C1=C(O)c2ccccc2C(=O)/C1=C\c1ccc(CC)cc1,1.9,6.4,0.2,56.4*
O=C(Cc1cc(=O)oc2cc(O)ccc12)NCC1CCC(C(=O)O)CC1 (configuration not stated),55.4*,-13.8,-3.5,-14.4
Cc1ccc2oc(-c3ccc(C)c(NC(=O)Cc4cccs4)c3)nc2c1,56.1*,-18.2,8.3,-43.2
CC(=O)N1CC=C2C(C#N)=C(N)C(C#N)(C#N)[C@H](c3ccoc3)[C@H]2C1,14.7,-2.2,-9.8,-16.6
CCOc1ccccc1N1CCN(C/C=C/c2ccc(N(C)C)cc2)CC1,20.1,2.7,78.2*[fluorescence artefact?],-15.7
COc1ccc(CN(CCCN2CCOCC2)C(=O)Nc2ccccc2)cc1OC,6.7,-1.0,-10.6,1.8
CCc1nc2c(c(=O)[nH]1)C1(CCCC1)Cc1ccccc1-2,-20.2,2.8,3.4,6.7
O=C(c1cccs1)N1CCC(Cc2ccccc2)CC1,9.4,-0.4,-0.6,-0.8
Cc1ccc(-c2cc3c(nn2)-c2ccccc2C3=O)cc1,-7.9,-0.7,-1.1,-4.0
O=C(CCN1CCc2ccccc2CC1)c1ccc2c(c1)OCCO2,2.8,3.8,-4.2,-19.2
Cc1ccccc1N=Nc1c(C)[nH]n(-c2ccccc2)c1=O,9.1,59.3*,-8.8,-10.2
CCN1C(=O)N/C(=C/c2ccc(C)o2)C1=O,19.8,20.2,-3.8,1.3
COc1cc(C2Oc3ccccc3C=C2[N+](=O)[O-])cc(OC)c1OC (configuration not stated),16.2,-2.5,2.2,-5.9
CCN(CC)C(=O)C1CCCN(Cc2ccccc2C(F)(F)F)C1 (configuration not stated),13.0,-1.8,70.9*,1.8
C[N+](C)(C)c1ccc(/C=N/Nc2nc(Cl)c(C#N)c(Cl)c2Cl)cc1,26.1,30.1*[fluorescence artefact?],40.2,16.0
CC(C)(Oc1ccc(Cl)cc1)C(=O)OCC(=O)Nc1ncc(Cl)cc1Cl,8.6,-2.6,87.9*,-21.0
Cc1ccc(C(=O)C2C(=O)c3ccccc3C2=O)cc1,3.4,9.2,81.8*,7.8
CCN1CCN(Cc2ccc(OC)c(OCc3ccccc3)c2)CC1,11.7,-4.9,44.7,-1.5
Cc1ccc(S(=O)(=O)C(C#N)c2nc3ccccc3nc2N2CCC(C)CC2)cc1 (configuration not stated),81.2*,-1.6,28.9,-33.4
Cc1ccc(CNc2ccc(S(=O)(=O)N3CCOCC3)cc2[N+](=O)[O-])cc1,7.1,4.1,0.6,1.9
N=C1/C(=C\c2ccc(-c3ccc(C(=O)O)cc3)o2)C(=O)N=C2SC=C(c3ccccc3)N12,15.4,64.5*,80.3*,-38.7
COc1ccc(CCNC(=O)CSc2nnc(Cc3csc(N)n3)n2C)cc1OC,7.5,2.0,-8.8,-6.9
CCOC(=O)c1oc2cccc(O)c2c1C,14.4,.,.,-19.9
COc1ccccc1OCCn1nnc2ccccc21,-3.3,.,.,.
SMILES,SUMO HTRF inh,eIF4E-4G inh,14-3-3 Bad PPI,NCF1 inh
O=C1CCC(C(=O)N2CCCCCC2)CN1Cc1cccc(C(F)(F)F)c1 (configuration not stated),16.7,.,.,.
O=C(c1ccc(CNc2c(N3CCCC3)c(=O)c2=O)cc1)N1CCN(C2CCCCC2)CC1,16.1,1.5,-1.1,34.8*
N#C/C(=C\c1sc(N2CCOCC2)nc1-c1ccccc1)C(=O)Nc1cccc2ccccc12,23.1,45.4*,-5.0,-30.4
O=S1(=O)CC/C(=N/Nc2ccc(C(F)(F)F)cn2)c2cc(F)ccc21,-1.7,87.3*,9.1,-0.1
CCCCn1c(NC(C)=O)c(C#N)c2nc3ccccc3nc21,102.1*,3.8,15.1,-23.2
COc1cc2c(ccc3cc(OC)c(OC)c(O)c32)cc1O,.,24.1,77.7*,-33.3
COc1ccc2c(c1)nc(SCC(=O)C(C)(C)C)n2C,-2.8,-5.2,73.0*,-8.2
O=C(c1cccs1)N1CCN(Cc2cccnc2)CC1,22.8,6.7,75.9*,8.2
O=C(Nc1nnc(-c2ccccc2SCc2ccccc2F)s1)Nc1ccccc1F,52.4*,-16.1,12.2,-10.5
CCN(CC)C1=CC2=CC(=C(C#N)C#N)CCC2CC1 (configuration not stated),12.5,-4.2,-7.0,62.1*
Cc1ccc(C(=O)NCC(=O)O)o1,10.9,0.1,-19.3,-5.8
Cc1ccc(NC(=O)Cn2cccc2)cc1Cl,-1.7,-1.1,+,-0.7
COc1ccc(C(N)CCc2ccc(C)o2)cc1 (configuration not stated),28.5,-2.7,87.9*[fluorescence artefact?],-5.5
